According to the supplement of paper PMC11417369:
± gives the standard deviation of the averaged measurements. Whole data set: some 25,000 sequences, median “ln(normalized median fluorescence intensity)” near 10, cut for the highest 2% near 12. The entries come from a sample that favours the highest values as a whole.

The sequences below were run on PfAP2-G AP2 domain (GST-tagged) (assay: gcPBM binding intensity (ln(normalized median fluorescence intensity)); higher = stronger DNA binding).
Summary of the method: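 GST-tagged P. falciparum DNA-binding domains, expressed in E. coli (about 25 μg on average), were applied for 1 h to an Agilent 4 × 180k array of primer-extended double-stranded 36-bp intergenic genomic probes plus negative controls. The binding buffer was 1× PBS with 1% milk, 0.2 mg/ml BSA, 0.5% salmon testes DNA and 0.03% Triton X-100. Bound protein was detected with Alexa488 anti-GST antibody and scanned at 488 nm. Binding intensity is the highest Masliner-normalised natural-log median intensity across replicate spots of either probe orientation.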

Sequence	gcPBM binding intensity (ln)
TAAAATTTTTTATTCACACAAATATAGTTATATATA [CACACA_site5348]	9.81 ± 0.16
TACATATTTTTTATGTGTACATATTTTTTATGTGTG [XGTACX_site444]	11.5 ± 0.68
AAAAAAAAAATTGAAAGTACACAAATGGGGTATTAT [XGTACX_site3960]	11.5 ± 0.87
ATATATTTTGATTGCACACAGAATTTAAATCATGAT [CACACA_site2343]	10.1 ± 0.2
TTTTTTTTTGGGTGTACACATGAATATATATTTTTT [CACACA_site5254]	11.7 ± 0.95
AAGTATAAAAAAAGGCGTACAAAAAAAAAAAAAAAA [XGTACX_site7309]	11.7 ± 0.9
AATAATTCTTAAAGGTGTACAATATGTATATAAGAA [XGTACX_site595]	11.7 ± 0.6
ACTTGACACGGACACACACACATATATAAAAAAAAA [CACACA_site4576]	11.2 ± 0.91
TGTGAAATAAAATTTGTACACACATATATATATATA [CACACA_site8093]	11.1 ± 0.73
AATTTTTTTTTTAGACGTACAAGAAAAAACAAAAAA [XGTACX_site4990]	11.7 ± 0.75
TTTATACTTTCAAAATGTACATATATATATATATAT [XGTACX_site6241]	11.1 ± 0.63
TTAAAAGATATTACATGTACATATTCAATATATGTA [XGTACX_site5895]	11.1 ± 0.69
TCATTTTAAGGAAAAAGTACAAAATAATATGTTCCT [XGTACX_site1903]	11 ± 0.65
AAAAAAAAAAAAAGGTGTACATGCAAAATAAATTCT [XGTACX_site4592]	11.6 ± 0.93
TATTATATATAATATTGTACATTAAAATATTAAAGA [XGTACX_site3698]	10.9 ± 0.67
TTTTTTTTTTTTGTGCGTACATACCATTTTAATAAT [XGTACX_site2760]	11.6 ± 0.92
AACATTATTTTGTGTACACATTCGGTTATATTATAT [CACACA_site5628]	11.8 ± 1
TAATGGTGTTCATGTGGTACACTTTATAAATTGGCA [XGTACX_site729]	11.7 ± 1.1
AGTTATTTTAAATGTAGTACACAAAAGAAATATTAA [XGTACX_site4092]	11.6 ± 0.94
ACTATTATTAAAAATTGTACTTTCTATAAATTTTTT [XGTACX_site7825]	11.1 ± 0.62
GATAATGAATGATGCACACTAAAAATATTCTACAAC [CACACA_site3622]	10.185 ± 0.007
AAGTATAAATTAAAATGTACTTATAAAAAAAAAGAA [XGTACX_site7028]	11.2 ± 0.72

Sequence	gcPBM binding intensity (ln)
GGGGGGAGGGTGAATACACACGTAATAATCATAAAC [CACACA_site8502]	11.6 ± 0.79
TGCTATAATTTATATACACACAAATATATACGCATA [CACACA_site4096]	10 ± 0.14
AATGCTATCTTCTTATTTTTCATACACAACATGAAC [CACACA_negctrl_site1809]	10.2 ± 0.11
AACAGACATAGACACACACACATATATTTATTTATA [CACACA_site7571]	10.11 ± 0.085
TAATGGTATAAAAAATGTACATGTTTTTTTACAATT [XGTACX_site4285]	11.2 ± 0.54
AAAAATATAATATAATGTACACAAAAAAAAAAAAAT [XGTACX_site4914]	11.6 ± 0.91
GTCTTAAAAATTAAAACACACGTTCACTTTCATATT [CACACA_site5803]	10.05 ± 0.021
TGTATATACATAAAGTGTACGTATATTTATATATAT [XGTACX_site4320]	11.6 ± 0.98
TTTCTCCCATTTTTTAGTACACAAAATATATATGTA [XGTACX_site7218]	11.7 ± 1.1
GGGAAAGAACCATATACATGCATATTTACCGTTAAA [TGCATGCA_site519]	10 ± 0.28
GAAATATTTGTAAAAACATGCATGGTACTTTTAAAA [TGCATGCA_site6]	11 ± 0.7
TTATATTTATATATTTGTACGTATGTATATAATTCA [XGTACX_site2993]	11.4 ± 0.97
TATGTAACAAAAAAAAGTACACATATATATAGTGTA [XGTACX_site7772]	11.6 ± 0.85
ATTTAAATAATATGTACACACATTTAAAAAGTTATA [CACACA_site7347]	11.6 ± 0.94
ATATAAGATTTAAGAAGTACAATTATACAGTAGATC [XGTACX_site7501]	11.4 ± 0.88
ATATGTTTTAAGTGTACACATATAATGTATTTTGTT [CACACA_site4929]	11.6 ± 0.9
AATTTTTATTTGTACACACATACATATATATTATAT [CACACA_site993]	11.4 ± 0.83
GACAAAATGATAGGGACACACAATATCAATGTTTAA [CACACA_site765]	10.7 ± 0.51
ATATTTATATATAGTAGTACTTTCAATAATTTAAAT [XGTACX_site7276]	11.4 ± 0.84
CATATTAGGACAAAGTGTACATATATATATATATAT [XGTACX_site1172]	11.4 ± 0.86
GCATGGAACCATATATGTACATATATAAATAAATAA [XGTACX_site4996]	11.2 ± 0.63
TATACATTTTTATAAAGTACACAAAAATAAATATAA [XGTACX_site1647]	11.5 ± 0.95
